From PubChem BioAssay (NCI) come the findings set out here.

Compounds without any hit were thinned out: in the full panel of roughly 83,000, 20% have a hit.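 Assay: single dose, 48 h. Readout: percent growth (0 = no net growth; negative = cell death). Active: <10.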 Values without a mark were called inactive. Activity calls are given as the source filed them.

Common to all, as to test: NCI-60 one-dose screen, 48 h (100 = growth as untreated, 0 = no growth, -100 = all killed)
What all share (conditions): 10 µM unless noted

Experiment [1] deals with NCI-H23 lung.
Experiment [2] deals with NCI-H226 lung.
In experiment [3] the test system is NCI-H322M lung.
Experiment [4] has as its system HOP-62 NSCLC.
The test system of experiment [5] is NCI-H460 lung.
The subject of experiment [6] is HOP-92 NSCLC.
In experiment [7] the test system is NCI-H522 lung.
Experiment [8] has as its system A549/ATCC NSCLC.
For experiment [9], the system named is 786-0 renal.
In experiment [10] the test system is COLO 205 colon.
Experiment [11] deals with DU-145 prostate.
The test system of experiment [12] is K-562 leukemia.
Experiment [13] relates to MALME-3M melanoma.
Experiment [14] deals with MDA-MB-231 breast.
Experiment [15] relates to RXF 393 renal.
Experiment [16] deals with SF-268 CNS.
Experiment [17] relates to SF-295 CNS.
Experiment [18] deals with SF-539 CNS.
In experiment [19] the test system is UACC-257 melanoma.
The test system of experiment [20] is M14 melanoma.

With `CO[C@H](C(=O)O)[C@@H]1Cc2cc3cc(OC4CC(OC5CC(O)C(O)C(C)O5)C(O)C(C)O4)c(C)c(O)c3c(O)c2C(=O)[C@H]1OC1CC(OC2CC(OC3CC(C)(O)C(O)C(C)O3)C(O)C(C)O2)C(O)C(C)O1` (stereo not given in full), the growth is -0.124% (active) in [1]; 0.862% (active) in experiment [2]; 21.6% in experiment [3]; 20.7% in experiment [4]; 11.2% in experiment [5]; 24.7% in [6]. For the same compound, the growth in experiment [7] was -3.78% (active); in experiment [8], 13.7%; in experiment [9] it was 10.3%; in experiment [10], -12.5% (active); in [11] it was 21.5%; in experiment [12], 11.8%. Besides, the growth in experiment [13] was -10.4% (active); in experiment [14], 19.9%; in experiment [15], -57.1% (active); in [16], 29.3%; in experiment [17], 11.2%; in experiment [18] it was -23.1% (active). Also, the results for the growth in [19] and in experiment [20] were 7.77% (active) and -8.35% (active), respectively.

As for `C/C(=C\c1ccn(-c2ccc(N)cc2C(F)(F)F)n1)[C@@H]1C[C@@H]2O[C@]2(C)CCC[C@H](C)[C@H](O)[C@@H](C)C(=O)C(C)(C)[C@@H](O)CC(=O)O1`, the growth was 19.9% in [1]; 59.4% in experiment [2]; 23.4% in experiment [3]; 24.5% in experiment [4]; 9.25% (active) in experiment [5]; 57% in experiment [6]. Also, the growth in experiment [7] was 0.465% (active); in [8], 9.78% (active); in [9], 16.4%; in experiment [10] it was -6.04% (active); in experiment [11] it was -14.1% (active); in experiment [12], 6.1% (active). Moreover, the growth was 39.9% in experiment [13]; 16.4% in experiment [14]; 9.23% (active) in experiment [15]; 22.5% in experiment [16]; 2.39% (active) in experiment [17]; 3.05% (active) in experiment [18]. Further, the figures for the growth in experiment [19] and in experiment [20] were 37.9% and -12.6% (active), respectively.

Regarding `c1cnc2[nH]cc(-c3csc(-c4cn(CCCCN5CCOCC5)c5ccccc45)n3)c2c1`, the growth was 81.1% in experiment [1]; 72.4% in experiment [2]; 79% in experiment [3]; 52.8% in experiment [4]; 31.4% in experiment [5]; 32% in [6]. The growth in experiment [7] was 49.1%; in experiment [8], 56.9%; in [9], 54%; in experiment [10] it was -77.6% (active); in experiment [11], 70%; in experiment [12], -38.7% (active). Besides, the growth in experiment [13] is -25% (active); in experiment [14] it was 32.8%; in experiment [15], 53.7%; in experiment [16] it was 49.7%; in experiment [17], 53.9%; in experiment [18] it was 80.8%. The growth in experiment [19] was 67.8%; in experiment [20], -49.9% (active).

Take `CCn1cnc2c(Nc3cccc(Cl)c3)nc(N[C@@H]3CCCC[C@@H]3N)nc21`: the growth in [1] was -21.5% (active); in experiment [2] it was 10.6%; in experiment [3] it was 15.4%; in [4], -11.1% (active); in experiment [5], 1.68% (active); in experiment [6] it was -9.78% (active). Besides, the growth is -32.4% (active) in experiment [7]; -7.67% (active) in experiment [8]; 1.83% (active) in experiment [9]; -67.6% (active) in [10]; 6.73% (active) in experiment [11]; -2.92% (active) in [12]. Further, the growth was 15% in experiment [13]; -22.3% (active) in experiment [14]; -44.5% (active) in experiment [15]; 0.266% (active) in experiment [16]; 9.85% (active) in experiment [17]; -5.76% (active) in experiment [18]. Besides, the growth is 14.1% in experiment [19] and -45.8% (active) in experiment [20].

For `Cn1cc(-c2csc(-c3cn(CCN4CCOCC4)c4ccccc34)n2)c2cccnc21`, the growth in [1] is 62.6%; in experiment [2], 41.4%; in [3], 84.8%; in [4], 55.3%; in experiment [5] it was 75.3%; in experiment [6] it was 48.6%. Besides, the growth in [7] was 40.6%; in experiment [8] it was 63%; in experiment [9], 75.5%; in [10] it was 51.2%; in [11], 89.1%; in experiment [12] it was 44.8%. Also, the growth was 81.4% in experiment [13]; 69.8% in [14]; 93.7% in experiment [15]; 79.8% in experiment [16]; 72.2% in [17]; 73.2% in [18]. For the same compound, the values for the growth in [19] and in [20] were 90.7% and 39%, respectively.

Turning to `CC(=O)ONc1ccc([N+](=O)[O-])c(C(F)(F)F)c1`, the growth in experiment [1] was 92.1%; in experiment [2], 97.8%; in experiment [3], 108%; in experiment [4] it was 80%; in [5] it was 109%; in [6], 99.6%. In addition, the growth in [7] was 97.8%; in experiment [8] it was 95.3%; in experiment [9], 97.6%; in [10], 106%; in experiment [11], 108%; in experiment [12], 105%. Further, the growth in [13] was 111%; in experiment [14], 102%; in experiment [15] it was 115%; in [16], 95.3%; in [17], 97.8%; in experiment [18], 93.5%. In addition, the growth was 110% in experiment [19] and 98.8% in [20].

`Cc1cc(C)c(CBr)c(C)c1`: the growth in experiment [1] was 100%; in experiment [2] it was 92.8%; in [3] it was 92.4%; in experiment [4], 104%; in experiment [5] it was 109%; in experiment [6] it was 87.5%. The growth in [7] is 90.2%; in [8], 95.1%; in [9] it was 99.2%; in experiment [10], 107%; in [11], 107%; in experiment [12], 107%. For the same compound, the growth in experiment [13] is 99.3%; in experiment [14], 106%; in [15], 100%; in experiment [16], 105%; in [17] it was 101%; in [18] it was 93.5%. The growth in experiment [19] is 96.8%; in [20] it was 109%.

Consider `CN(C)C(=O)Oc1ccc(Br)cc1`, for which the growth was 102% in experiment [1]; 101% in [2]; 86.1% in experiment [3]; 93% in [4]; 104% in experiment [5]; 107% in [6]. Besides, the growth in [7] was 95.6%; in experiment [8], 100%; in [9], 98.6%; in experiment [10], 102%; in [11], 107%; in experiment [12], 96.5%. The growth is 98% in experiment [13]; 105% in [14]; 107% in experiment [15]; 110% in experiment [16]; 91.3% in experiment [17]; 108% in [18]. Further, the growth was 95% in experiment [19] and 104% in [20].
